This excerpt belongs to a sample that is enriched for the strongest signals.

What all share (assay): glycan array binding signal (z-score within array); higher = stronger binding
Common to all, as to conditions: glycan notation: IUPAC condensed, linker removed

In experiment [1] the target is Fuc(a1-2)Gal. In short, it runs like this:
(§1)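 Columns mapping to the same glycan were averaged after glycan names were converted to IUPAC-condensed notation. The data come from 3228 arrays in the Consortium for Functional Glycomics database, limited to those with an available protein sequence. Binding is reported as a within-array Z-score averaged across arrays of one protein sequence and across linkers.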

Experiment [2] deals with Fuc(a1-2)Gal(b1-3)GlcNAc(b1-3)Gal(b1-4)Glc. Summed up: as §1
For experiment [3], the target named is Fuc(a1-2)Gal(b1-3)GlcNAc(b1-3)[Fuc(a1-2)Gal(b1-3)GlcNAc(b1-6)]GalNAc. Summed up: as §1
The target in experiment [4] is Fuc(a1-2)Gal(b1-4)GlcNAc. In short, it runs like this:
as §1

Experiment [5] addresses Fuc(a1-2)Gal(b1-4)GlcNAc(b1-6)GalNAc. Summed up:
as §1

For experiment [6], the target named is Fuc(a1-2)Gal6S(b1-3)GlcNAc6S. In short, it runs like this: as §1
Experiment [7] addresses Fuc(a1-2)Gal6S(b1-4)Glc6S. Summed up:
as §1

Experiment [8] addresses Fuc(a1-2)[Gal(a1-3)]Gal(b1-3)GlcNAc(b1-2)Man(a1-3)[Fuc(a1-2)[Gal(a1-3)]Gal(b1-3)GlcNAc(b1-2)Man(a1-6)]Man(b1-4)GlcNAc(b1-4)[Fuc(a1-6)]GlcNAc. In short, it runs like this:
as §1

Experiment [9] deals with Fuc(a1-2)[Gal(a1-3)]Gal(b1-4)GlcNAc(b1-3)GalNAc. In short, it runs like this: as §1
In experiment [10] the target is Fuc(a1-2)[GalNAc(a1-3)]Gal(b1-4)Glc. In short, it runs like this: as §1
Experiment [11] addresses Fuc(a1-2)[GalNAc(a1-3)]Gal(b1-4)GlcNAc(b1-2)Man(a1-3)[Fuc(a1-2)[GalNAc(a1-3)]Gal(b1-4)GlcNAc(b1-2)Man(a1-6)]Man(b1-4)GlcNAc(b1-4)[Fuc(a1-6)]GlcNAc. In short, it runs like this:
as §1

The target of experiment [12] is Fuc(a1-3)[Gal(b1-4)]GlcNAc6S. In short, it runs like this:
as §1

For experiment [13], the target named is Fuc(a1-3)[Gal3S(b1-4)]Glc. Summed up:
as §1

The target of experiment [14] is Gal(a1-3)Gal(b1-4)GlcNAc(b1-2)Man(a1-3)[Gal(a1-3)Gal(b1-4)GlcNAc(b1-2)Man(a1-6)]Man(b1-4)GlcNAc(b1-4)GlcNAc. In short, it runs like this: as §1
For experiment [15], the target named is Gal(b1-3)GalNAc(b1-3)Gal. Summed up:
as §1

The target in experiment [16] is Gal(b1-3)GlcNAc(a1-6)Gal(b1-4)GlcNAc. In short, it runs like this:
as §1

Experiment [17] addresses Gal(b1-3)GlcNAc(b1-2)Man. In short, it runs like this: as §1
Experiment [18] concerns the target Gal(b1-3)GlcNAc(b1-3)Gal(b1-4)Glc. In short, it runs like this:
as §1

Experiment [19] has as its target Gal(b1-3)GlcNAc(b1-3)Gal(b1-4)GlcNAc(b1-2)[Gal(b1-3)GlcNAc(b1-3)Gal(b1-4)GlcNAc(b1-6)]Man(a1-6)[Gal(b1-3)GlcNAc(b1-3)Gal(b1-4)GlcNAc(b1-2)Man(a1-3)]Man(b1-4)GlcNAc(b1-4)[Fuc(a1-6)]GlcNAc. Summed up: as §1
In experiment [20] the target is Gal(b1-3)GlcNAc(b1-3)Gal(b1-4)GlcNAc(b1-3)Gal(b1-4)GlcNAc(b1-2)[Gal(b1-3)GlcNAc(b1-3)Gal(b1-4)GlcNAc(b1-3)Gal(b1-4)GlcNAc(b1-6)]Man(a1-6)[Gal(b1-3)GlcNAc(b1-3)Gal(b1-4)GlcNAc(b1-3)Gal(b1-4)GlcNAc(b1-2)Man(a1-3)]Man(b1-4)GlcNAc(b1-4)[Fuc(a1-6)]GlcNAc. Summed up:
as §1

Experiment [21] deals with Gal(b1-3)GlcNAc(b1-3)Gal(b1-4)[Fuc(a1-3)]GlcNAc. In short, it runs like this:
as §1

Experiment [22] deals with Gal(b1-4)GlcNAc(b1-2)Man. Summed up:
as §1

Experiment [23] has as its target Gal(b1-4)GlcNAc(b1-3)Gal(b1-4)GlcNAc(b1-3)Gal(b1-4)GlcNAc(b1-2)Man(a1-3)[Gal(b1-4)GlcNAc(b1-3)Gal(b1-4)GlcNAc(b1-3)Gal(b1-4)GlcNAc(b1-2)Man(a1-6)]Man(b1-4)GlcNAc(b1-4)[Fuc(a1-6)]GlcNAc. In short, it runs like this: as §1

B1: Mg3lysM (Mycosphaerella graminicola) (protein)
chain: APQNPPTSCSAAPQPTGTGSPGTVCGSTTFTNYTVKAGDTLGAIAKQYNSGVCDIAKVNGIDNPDYIKPDQVLSIPANCVTPDNTSCVKPVPVITNTCVLGVGSTYTVKSGDSFSAIATSFNITLASLEARNPQIPNYDLIFPGQVINTPLCPNSVCDSIGTYVIESGDIFYNLAQSNNVTVGQLESLNVNVNVTDIHPGDIIILPHNCHNITASA
B1: the “glycan array binding signal (z-score)” value in experiment [1] is -0.076; in experiment [2], -0.042; in [3], 0.259; in experiment [4], -0.021; in experiment [5], -0.086; in [6], -0.089. In addition, the “glycan array binding signal (z-score)” value was -0.1 in experiment [7]; -0.127 in experiment [8]; -0.118 in [9]; -0.072 in [10]; 0.01 in [11]; 0.023 in experiment [12]. The “glycan array binding signal (z-score)” value was -0.089 in [13]; -0.058 in experiment [14]; 0.131 in experiment [15]; -0.12 in experiment [16]; -0.123 in experiment [17]; -0.065 in experiment [18]. Besides, the “glycan array binding signal (z-score)” value in experiment [19] is 0.063; in experiment [20], 0.15; in experiment [21], -0.157; in experiment [22], -0.039; in experiment [23], -0.107.

Source of the values: the supplement of paper PMC8728848.
